The target of test [1] is 6-phosphogluconate dehydrogenase, decarboxylating (Homo sapiens) (UniProt P52209). As to the kind of experiment: 6PGD enzyme inhibitors, primary screen, biochemical, human, recombinant enzyme, NADPH absorbance (AID 1159550;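 active = at least 20% inhibition of 6-phosphogluconate dehydrogenase activity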). The conditions noted are these: recombinant 6PGD, NADPH absorbance 341 nm; at 10 µM; stronger effect = higher value.
Test [2] is described as follows: growth inhibition of DIPG glioma cells, dose response, cell-based, JHH-DIPG-1, MIPE4.0, CellTiter-Glo, qHTS (AID 1347062; cut-off not given, nearly all actives have AC50 up to about 27 µM;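 as to AC50: cells exposed to compound for two days before readout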). The following applies: JHH-DIPG-1 viability, CellTiter-Glo ATP luminescence.
For test [3], the target named is NAD(+) hydrolase SARM1 (Homo sapiens) (UniProt Q6SZW1). The test can be described thus: SARM1 TIR NADase inhibitors, cell lysate, NAD-Glo luminescence (AID 1508614;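 active = compound whose remaining NAD level is above about 45 nM, limit read from the data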;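 also: higher remaining NAD means stronger inhibition of SARM1 NADase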). The following applies: SAM-TIR HEK293T lysate NADase, at 1 µM, stronger effect = higher value.
The target in test [4] is Mitogen-activated protein kinase 7 (Homo sapiens) (UniProt Q13164). As to the kind of experiment: ERK5 transactivation activators in reporter cells, primary screen, cell-based, HTS (AID 1508626;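 active = luciferase signal above three times the same-plate solvent-only control wells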;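 also: luciferase driven by Gal4-ERK5 fusion binding five Gal4 sites before minimal TATA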). The following applies: HeLa Gal4-ERK5 transactivation, 18 h, at 5 µM, stronger effect = higher value.
Test [5] is described as follows: LFS_MB_P medulloblastoma growth inhibition, cell-based, chromothripsis tumors, cisplatin or BGB combos (AID 1671449).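 Also: cells exposed for 96 hours; 0% = vehicle DMSO and 100% = killing by high DMSO.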 The following applies: LFS_MB_P medulloblastoma cells.
Test [6] in a line: HDN33 neuroblastoma growth inhibition, cell-based, chromothripsis tumors, cisplatin or BGB combos (AID 1671450).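 Also: cells exposed to compound for four days; 0% = vehicle DMSO and 100% = cell killing by high DMSO.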 The following applies: HDN33 neuroblastoma cells, stronger effect = higher value.
Test [7] can be described thus: ICB984 medulloblastoma cell growth inhibition, synergistic combos for chromothripsis tumors, cisplatin or BGB combos (AID 1671451; call rule not given here;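 also: cells exposed for 96 hours before readout; 0% = vehicle DMSO and 100% = killing by high DMSO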). The following applies: ICB984 medulloblastoma cells, drug combinations, stronger effect = higher value.
A short description of test [8]: HTB85 osteosarcoma cell growth inhibition, synergistic combos for chromothripsis tumors, BGB or cisplatin IC20 combos (AID 1671453).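 Also: cells exposed for 96 hours before readout; 0% = vehicle DMSO and 100% = high DMSO killing control.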 The following applies: HTB85 osteosarcoma cells, drug combinations, stronger effect = higher value.
A short description of test [9]: polyglutamine-triggered caspase-3 activation inhibitors, cell-based (AID 1583). The following applies: polyglutamine-induced caspase-3 activation, cell assay; stronger effect = higher value;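 tested at 10 µM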.
Test [10] in a line: suppressors of polyQ aggregation in yeast, 75Q-TubU reporter (AID 1593). The following applies: Yeast 75Q polyglutamine aggregation reporter.
Test [11] is described as follows: rescue of polyQ-huntingtin neuronal dysfunction in worms, whole organism, C. elegans mechanosensory neurons, N-terminal huntingtin (AID 1599). The conditions noted are these: touch response, stronger effect = higher value.
Test [12] can be described thus: inhibitors of mitochondrial cytochrome c release, biochemical, purified mitochondria (AID 1603).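 Also: mouse liver mitochondria challenged with calcium chloride; signal normalized to the plate average as 100%.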 The conditions noted are these: stronger effect = lower value.
A short description of test [13]: inhibitors of polyQ protein aggregation (AID 1604). The following applies: polyglutamine-induced protein aggregation inhibition assay; stronger effect = higher value; tested at 2.5 µM.
Test [14] in a line: enhancers of glutamate uptake in motor neurons, MN-1 cell line (AID 1612).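 Also: tested at 1 µM final; 0% = mean of DMSO vehicle wells on each plate; positive means more glutamate uptake than control and negative means less.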 The following applies: MN-1 motor neuron cells, stronger effect = higher value.
Test [15] in a line: suppressors of polyglutamine aggregation in yeast, 75Q-TubH (AID 1616). The conditions noted are these: S. cerevisiae 75Q-TubH polyglutamine aggregation suppression; stronger effect = higher value.
Test [16] can be described thus: liver-stage malaria parasite growth inhibition, primary screen, cell-based, HepG2, luciferase luminescence, HepG2 viability (AID 624349; in the data active = parasite load remaining mostly below about 12%, no sharp cut-off; inactive = mostly above about 10%;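 also: 100% = mean of DMSO negative control wells on the same plate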). The conditions noted are these: P. berghei liver stage in HepG2, luciferase luminescence, concentration not given here; parasite load remaining: stronger effect = lower value; viability: measured here: HepG2 viability without parasites.
A short description of test [17]: sensitizers of A549 cells to miR-34 induction, primary screen, imaging, A549 dox-inducible miR-34, nuclei and caspase counts (AID 1347080;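 active = compounds whose cell count with miR-34 switched on is under 0.7 times the count with it off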). The following applies: A549 miR-34 inducible, Hoechst nuclei count, 48 h.
The nature of test [18]: viability rescue of complex I mutant cybrids, primary screen, cell-based, galactose medium, ATP luminescence (AID 1645843;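 active = z-score of at least 1.8 in each of two replicates, scored against plate mean and spread of sample wells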;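 also: positive z means more ATP and so rescue of galactose-driven cybrid death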). The following applies: complex I mutant cybrid cells, 72 h, stronger effect = higher value.
A short description of test [19]: survival rescue of mitochondrial mutant cells in low glucose, primary screen, MELAS cybrids, Rieske KO mouse fibroblasts, CellTiter-Glo (AID 1508586;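 active = mean z-score across replicates of 1.96 or higher in either the MELAS or the Rieske mutant cell line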;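 also: z relative to plate mean and SD of compound and empty wells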).
Where [20] appears, read: stronger effect = lower value, cell number ratio, induced over uninduced.
Setting [21] is: measured here: relative caspase fold change +Dox/-Dox.
Where [22] appears, read: measured here: total cells with miR-34 induction, stronger effect = lower value.
Setting [23] is: measured here: total cells without miR-34 induction.

Each structure is given as a SMILES string. Where “and” joins values, the source holds several entries; their conditions need not be identical. Equal entries are not always repeated. Inconclusive results are not listed. For part of these data: Potency and affinity values are given separately. Some structures have more than one record in an assay (separate samples or runs), and their calls can disagree. Calls of active or inactive are those of the source. Rule as the data show it, unless noted: active = inhibition above about 80%; inactive = the rest.

Chain of 6-phosphogluconate dehydrogenase, decarboxylating (Homo sapiens) (P52209 whole entry, looked up): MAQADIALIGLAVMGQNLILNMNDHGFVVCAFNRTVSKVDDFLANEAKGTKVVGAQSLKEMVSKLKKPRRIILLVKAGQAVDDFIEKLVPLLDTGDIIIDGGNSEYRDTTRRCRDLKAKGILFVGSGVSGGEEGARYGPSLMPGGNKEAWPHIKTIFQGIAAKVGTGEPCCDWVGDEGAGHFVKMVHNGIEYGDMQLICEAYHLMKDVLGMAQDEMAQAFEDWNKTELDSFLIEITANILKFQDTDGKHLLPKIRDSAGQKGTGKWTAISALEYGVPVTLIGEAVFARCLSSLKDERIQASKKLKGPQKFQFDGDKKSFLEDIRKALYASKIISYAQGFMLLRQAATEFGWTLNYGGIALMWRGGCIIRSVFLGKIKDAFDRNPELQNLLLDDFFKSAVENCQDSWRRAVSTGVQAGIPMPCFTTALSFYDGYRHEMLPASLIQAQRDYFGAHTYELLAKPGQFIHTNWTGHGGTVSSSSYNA
Chain of NAD(+) hydrolase SARM1 (Homo sapiens) (Q6SZW1 whole entry, looked up, the tested form may be a part): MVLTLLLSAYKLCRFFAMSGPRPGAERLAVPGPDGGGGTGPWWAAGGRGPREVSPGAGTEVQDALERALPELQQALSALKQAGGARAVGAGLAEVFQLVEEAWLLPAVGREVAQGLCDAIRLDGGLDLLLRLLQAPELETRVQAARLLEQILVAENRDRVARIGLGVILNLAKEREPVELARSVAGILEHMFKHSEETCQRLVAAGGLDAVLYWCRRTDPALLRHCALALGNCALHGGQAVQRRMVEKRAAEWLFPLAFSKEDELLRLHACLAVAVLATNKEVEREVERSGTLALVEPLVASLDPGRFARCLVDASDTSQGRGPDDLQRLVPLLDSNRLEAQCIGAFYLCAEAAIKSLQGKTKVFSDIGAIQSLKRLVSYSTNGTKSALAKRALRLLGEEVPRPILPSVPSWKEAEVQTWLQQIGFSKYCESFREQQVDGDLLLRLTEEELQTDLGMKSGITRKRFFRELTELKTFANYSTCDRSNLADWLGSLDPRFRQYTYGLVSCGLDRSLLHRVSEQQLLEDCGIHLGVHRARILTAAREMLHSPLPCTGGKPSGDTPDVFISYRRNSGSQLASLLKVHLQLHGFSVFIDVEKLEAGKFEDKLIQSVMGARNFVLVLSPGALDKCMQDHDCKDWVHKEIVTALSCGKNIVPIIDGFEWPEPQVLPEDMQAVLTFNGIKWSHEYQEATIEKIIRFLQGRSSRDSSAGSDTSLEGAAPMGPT
Chain of Mitogen-activated protein kinase 7 (Homo sapiens) (Q13164 whole entry, looked up, the tested form may be a part): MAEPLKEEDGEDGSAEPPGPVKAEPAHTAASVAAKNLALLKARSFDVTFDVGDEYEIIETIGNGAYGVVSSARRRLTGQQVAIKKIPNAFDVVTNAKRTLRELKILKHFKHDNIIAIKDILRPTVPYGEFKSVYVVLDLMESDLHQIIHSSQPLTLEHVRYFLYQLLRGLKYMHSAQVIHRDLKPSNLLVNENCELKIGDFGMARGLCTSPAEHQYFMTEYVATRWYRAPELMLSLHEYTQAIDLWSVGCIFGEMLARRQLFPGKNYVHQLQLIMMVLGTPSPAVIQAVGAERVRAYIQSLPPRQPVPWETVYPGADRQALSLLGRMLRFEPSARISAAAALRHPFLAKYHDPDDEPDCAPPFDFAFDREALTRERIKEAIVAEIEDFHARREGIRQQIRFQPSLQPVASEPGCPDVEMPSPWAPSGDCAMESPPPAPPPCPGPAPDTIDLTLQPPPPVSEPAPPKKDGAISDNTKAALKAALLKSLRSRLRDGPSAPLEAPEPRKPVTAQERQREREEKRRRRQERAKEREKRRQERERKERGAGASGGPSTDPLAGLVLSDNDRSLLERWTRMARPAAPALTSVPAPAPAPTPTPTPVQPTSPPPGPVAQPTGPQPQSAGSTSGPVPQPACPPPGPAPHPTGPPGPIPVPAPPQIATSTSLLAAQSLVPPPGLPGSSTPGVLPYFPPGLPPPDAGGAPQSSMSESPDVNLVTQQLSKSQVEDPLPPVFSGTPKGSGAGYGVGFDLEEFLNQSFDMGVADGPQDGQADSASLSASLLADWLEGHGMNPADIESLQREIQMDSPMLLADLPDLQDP

As for `COc1cc([C@@H]2c3cc4c(cc3[C@@H](O[C@@H]3O[C@@H]5CO[C@@H](c6cccs6)O[C@H]5[C@H](O)[C@H]3O)[C@H]3COC(=O)[C@H]23)OCO4)cc(OC)c1O`, the inhibition (commonly the drop in the measured response relative to a control, in per cent) was -2.92% (inactive) in [1]; -18.8% (inactive) and -25.9% (inactive) in test [5] (at 0.5 µM, stronger effect = higher value); -25.8% and -10.9% in test [5] (measured here: combination with BGB IC20, at 0.005 µM); -33.2% and -18.4% in test [5] (measured here: combination with BGB IC40, at 0.005 µM); -33.7% and -25% in [5] (measured here: combination with BGB IC40, at 0.05 µM); -32.6% and -15.4% in test [5] (measured here: combination with cisplatin, at 0.5 µM, stronger effect = higher value). The inhibition is 28.9% and -5.22% in test [5] (measured here: combination with cisplatin, at 5 µM, stronger effect = higher value); 78% and 92.3% in [6] (BGB combo, at 5 µM); 53.6% (inactive) and 64.1% (inactive) in [6] (at 0.5 µM); 82.1% and 93.8% in [6] (cisplatin combo, at 5 µM); 46.9% and 59.7% in [6] (measured here: with BGB IC20 combination, at 0.5 µM); 51% and 63.1% in [6] (measured here: with cisplatin IC20 combination, at 0.5 µM). In addition, the inhibition in test [6] (single agent, at 5 µM) was 88% and 95.5%; in test [7] (BGB IC20 combo, at 0.005 µM), 20.5% and 3.66%; in [7] (BGB IC40 combo, at 0.005 µM), -28.7% and -5.88%; in test [7] (BGB IC40 combo, at 0.05 µM) it was -11.6% and -12.3%; in test [7] (at 0.5 µM), -25.1% (inactive) and -14.4% (inactive); in [7] (cisplatin combo, at 0.05 µM), -14.7% and -16.3%. The inhibition in [7] (cisplatin combo, at 0.5 µM) was -25.3% and 3.4%; in [7] (cisplatin combo, at 5 µM) it was -14.6% and 1.51%; in test [7] (measured here: 5 uM single agent, at 5 µM), -8.36% and -4.68%; in [8] (at 0.5 µM), 63.9% (inactive) and 81.2% (active); in [8] (measured here: with BGB IC20, at 0.5 µM), 57.1% and 81.5%; in test [8] (measured here: with BGB IC20, at 5 µM), 98.1% and 98.9%. Also, the inhibition in test [8] (measured here: with cisplatin IC20, at 0.5 µM) is 63.4% and 77.7%; in [8] (measured here: with cisplatin IC20, at 5 µM), 99.6% and 99.8%; in test [8] (single agent, at 5 µM), 99.4% and 99.7%. For the same compound, in [2], the AC50 (commonly the concentration giving half of the maximal activity seen) was 13.2 µM (active). The remaining NAD in test [3] was 10 nM (inactive). Moreover, the luciferase signal in [4] is 72 AU (inactive).
Turning to `O=C(O)c1cc(=O)c2ccccc2[nH]1`, the inhibition in [9] was -5.47%; in test [1], 9.19% (inactive). The compound further had a score in [10] of 1.02. Also, the rescue above control in [11] was 12.3. In [12], the cytochrome c release ratio was found to be 0.92. In [13], this compound gave an inhibition of aggregation of 69.7%. For the same compound, the glutamate uptake change in test [14] was -1.73%. In [15], the aggregation suppression score worked out at 0.981. Besides, the parasite load remaining in test [16] was 196% (inactive). In [16], the viability (commonly the share of living cells, or the viability signal relative to a control) was determined as 68.4%. Also, the fold change in test [17] (setting [20]) is 1.09 (inactive) and 0.962 (inactive); in test [17] (setting [21]), 0.635 and 0.733. The cell count in test [17] (setting [22]) is 10600 and 8100; in [17] (setting [23]) it was 9680 and 8420. The luciferase signal in test [4] is 40 AU (inactive). Besides, in [18], the z-score was 0.335 (inactive) and 0.005 (inactive).
As for `CN[C@H](CC(C)C)C(=O)N[C@H]1C(=O)N[C@@H](CC(N)=O)C(=O)N[C@H]2C(=O)N[C@H]3C(=O)N[C@H](C(=O)N[C@H](C(=O)O)c4cc(O)cc(O)c4-c4cc3ccc4O)[C@H](O)c3ccc(c(Cl)c3)Oc3cc2cc(c3O[C@@H]2O[C@H](CO)[C@@H](O)[C@H](O)[C@H]2O[C@H]2C[C@](C)(N)[C@H](O)[C@H](C)O2)Oc2ccc(cc2Cl)[C@H]1O`, the parasite load remaining in test [16] is 70.2% (inactive). In test [16], this compound had a viability of 74.3%. In [1], the inhibition was 3.51% (inactive). In addition, the compound was classed as inactive in test [2]. The figures for the fold change in [17] (setting [20]) and in [17] (setting [21]) were 0.946 (inactive) and 1.32, respectively. The cell count in test [17] (setting [22]) came out at 9810; in test [17] (setting [23]) it was 10400. Moreover, the remaining NAD in test [3] is 10 nM (inactive). The luciferase signal in test [4] is 68 AU (inactive). In addition, the z-score in [18] was 0.26 (inactive).
As for `Nc1ccn([C@@H]2O[C@H](CO)[C@@H](O)[C@H]2O)c(=O)n1`, the inhibition in [1] is -4.47% (inactive). Besides, the compound was called inactive in test [2]. Moreover, the luciferase signal in test [4] is 60 AU (inactive).
Turning to `C[C@H]1O[C@@H](O[C@H]2[C@@H](O)C[C@H](O[C@H]3[C@@H](O)C[C@H](O[C@H]4CC[C@@]5(C)[C@H](CC[C@@H]6[C@@H]5C[C@@H](O)[C@]5(C)[C@@H](C7=CC(=O)OC7)CC[C@]65O)C4)O[C@@H]3C)O[C@@H]2C)C[C@H](O)[C@@H]1O`, the parasite load remaining in test [16] was -10.5% (inactive) and 8.38% (inactive). Further, the viability in [16] was 46.2% and 21%. Moreover, the inhibition in test [1] was -1.7% (inactive). The AC50 in test [2] was 0.0303 µM (active). Moreover, the fold change was 0.979 (inactive) in test [17] (setting [20]) and 2.27 in [17] (setting [21]). The cell count in test [17] (setting [22]) was 512; in test [17] (setting [23]), 523. The z-score in [19] (MELAS cybrid survival, CellTiter-Glo 48 h, stronger effect = higher value) was -1.21 (inactive); in test [19] (Rieske KO mouse fibroblast survival, CellTiter-Glo 72 h), 0.0199. The remaining NAD in [3] was 10 nM (inactive). Further, the luciferase signal in test [4] was 24 AU (inactive).

Values taken from PubChem BioAssay.
